Reference: PubChem BioAssay (NCI)
About 83,000 compounds went through this panel and 20% of them were active in at least one assay; those are over-represented in the sample as a whole.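 Assay: single dose, 48 h. Readout: percent growth (0 = no net growth; negative = cell death). Active: <10.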 Active and inactive are the calls of the source.

What was measured:
Assay in all cases: NCI-60 one-dose screen, 48 h (100 = growth as untreated, 0 = no growth, -100 = all killed)
Settings in all cases: 10 µM unless noted
RPMI-8226 leukemia = system: RPMI-8226 leukemia
OVCAR-8 ovarian = system: OVCAR-8 ovarian
OVCAR-5 ovarian = system: OVCAR-5 ovarian
OVCAR-4 ovarian = system: OVCAR-4 ovarian
SK-OV-3 ovarian = system: SK-OV-3 ovarian
IGROV1 ovarian = system: IGROV1 ovarian
OVCAR-3 ovarian = system: OVCAR-3 ovarian
HS 578T breast = system: HS 578T breast
NCI/ADR-RES ovarian = system: NCI/ADR-RES ovarian
T-47D breast = system: T-47D breast
BT-549 breast = system: BT-549 breast
MDA-MB-435 melanoma = system: MDA-MB-435 melanoma
SW-620 colon = system: SW-620 colon
MCF7 breast = system: MCF7 breast
HCT-116 colon = system: HCT-116 colon
HCC-2998 colon = system: HCC-2998 colon
KM12 colon = system: KM12 colon

Measured: growth

CCN1C(=O)N(CC)C2Nn3c(s/c(=C4\C(=O)Nc5ccccc54)c3=O)=NC21 (stereo unspecified)
inactive: RPMI-8226 leukemia 53.2% | OVCAR-8 ovarian 43.6% | OVCAR-5 ovarian 66.4% | OVCAR-4 ovarian 54.9% | SK-OV-3 ovarian 75.8% | IGROV1 ovarian 52.3% | OVCAR-3 ovarian 10.5% | HS 578T breast 34.7% | NCI/ADR-RES ovarian 73% | T-47D breast 45.8% | BT-549 breast 65.3% | SW-620 colon 27.6% | MCF7 breast 29.1% | HCT-116 colon 31.8% | HCC-2998 colon 88% | KM12 colon 33%
active: MDA-MB-435 melanoma -51%

CC(=O)OC[C@H]1OC(Sc2sc(C(=O)c3ccc(C)cc3)c(N)c2-c2nc3ccccc3s2)[C@H](OC(C)=O)[C@@H](OC(C)=O)[C@@H]1OC(C)=O (stereo partly specified)
active: OVCAR-4 ovarian -13.9%
inactive: RPMI-8226 leukemia 46.5% | OVCAR-8 ovarian 58.7% | OVCAR-5 ovarian 58.6% | SK-OV-3 ovarian 89.9% | IGROV1 ovarian 48.2% | OVCAR-3 ovarian 59.4% | HS 578T breast 52.5% | NCI/ADR-RES ovarian 62.9% | T-47D breast 69.7% | BT-549 breast 83.4% | MDA-MB-435 melanoma 77.4% | SW-620 colon 53.4% | MCF7 breast 73.6% | HCT-116 colon 39.3% | HCC-2998 colon 94.2% | KM12 colon 80.6%

COc1nc2ccccc2cc1-c1nc2c(cnn2-c2ccc(Br)cc2)c(=O)[nH]1
active: OVCAR-3 ovarian -34.2% | NCI/ADR-RES ovarian 4.99% | MDA-MB-435 melanoma -74.8%
inactive: RPMI-8226 leukemia 20.7% | OVCAR-8 ovarian 27.7% | OVCAR-5 ovarian 44.1% | OVCAR-4 ovarian 57.3% | SK-OV-3 ovarian 15.1% | IGROV1 ovarian 41.8% | HS 578T breast 23% | T-47D breast 24.2% | BT-549 breast 50% | SW-620 colon 19.5% | MCF7 breast 22.1% | HCT-116 colon 23.1% | HCC-2998 colon 51.1% | KM12 colon 18.3%

COc1cc(C(=O)/C=C/c2c(Cl)nc3sccn23)cc(OC)c1OC
inactive: RPMI-8226 leukemia 40.8% | OVCAR-8 ovarian 85.9% | OVCAR-5 ovarian 92.6% | OVCAR-4 ovarian 90.6% | SK-OV-3 ovarian 83.3% | IGROV1 ovarian 79.8% | OVCAR-3 ovarian 64.5% | HS 578T breast 61% | NCI/ADR-RES ovarian 81.4% | T-47D breast 81.3% | BT-549 breast 81.3% | MDA-MB-435 melanoma 72.5% | SW-620 colon 65.8% | MCF7 breast 54.8% | HCT-116 colon 52.3% | HCC-2998 colon 104% | KM12 colon 56.7%

Cc1ccc(-c2nc3c(c(-c4ccccc4)nn3-c3ccccc3)c(-c3ccc(O)cc3)c2C#N)cc1
inactive: RPMI-8226 leukemia 21.4% | OVCAR-8 ovarian 69% | OVCAR-5 ovarian 104% | OVCAR-4 ovarian 82.2% | SK-OV-3 ovarian 92.6% | IGROV1 ovarian 82.6% | OVCAR-3 ovarian 64.5% | HS 578T breast 24% | NCI/ADR-RES ovarian 81.4% | T-47D breast 61.2% | BT-549 breast 76.8% | MDA-MB-435 melanoma 64.5% | SW-620 colon 62.8% | MCF7 breast 26.4% | HCT-116 colon 42.4% | HCC-2998 colon 95.3% | KM12 colon 55.9%

Cc1nc2ccccc2c(/C=C/c2ccc(Cl)cc2)c1C(=O)/C=C/c1cccs1
inactive: RPMI-8226 leukemia 53.4% | OVCAR-8 ovarian 74.9% | OVCAR-5 ovarian 92.6% | OVCAR-4 ovarian 60.7% | SK-OV-3 ovarian 78.5% | IGROV1 ovarian 46.6% | OVCAR-3 ovarian 82.2% | HS 578T breast 86.7% | NCI/ADR-RES ovarian 80.7% | T-47D breast 50.1% | BT-549 breast 90.9% | MDA-MB-435 melanoma 89.3% | SW-620 colon 72.4% | MCF7 breast 41.9% | HCT-116 colon 33.9% | HCC-2998 colon 73.5% | KM12 colon 81.5%

CCc1ccccc1-n1c(N)c(C#N)c(-c2ccc(Cl)cc2)c(C#N)c1=O
inactive: RPMI-8226 leukemia 84.2% | OVCAR-8 ovarian 111% | OVCAR-5 ovarian 108% | OVCAR-4 ovarian 93.3% | SK-OV-3 ovarian 108% | IGROV1 ovarian 87% | OVCAR-3 ovarian 107% | HS 578T breast 92.2% | NCI/ADR-RES ovarian 102% | T-47D breast 101% | BT-549 breast 173% | MDA-MB-435 melanoma 119% | SW-620 colon 102% | MCF7 breast 103% | HCT-116 colon 103% | HCC-2998 colon 107% | KM12 colon 95.8%

CN1CCN(Cc2ccc(NC(=O)c3cncc(C#Cc4cnccc4C#N)c3)cc2C(F)(F)F)CC1
inactive: RPMI-8226 leukemia 34.1% | OVCAR-8 ovarian 74.2% | OVCAR-5 ovarian 60.5% | OVCAR-4 ovarian 35.9% | SK-OV-3 ovarian 101% | IGROV1 ovarian 67.2% | OVCAR-3 ovarian 86.3% | HS 578T breast 24% | NCI/ADR-RES ovarian 74% | T-47D breast 93.5% | BT-549 breast 76.5% | MDA-MB-435 melanoma 42% | SW-620 colon 50.7% | MCF7 breast 42.5% | HCT-116 colon 24% | HCC-2998 colon 50.8% | KM12 colon 22.3%

CN1CCN(c2ccc(-c3ccc4ncc(C#N)c(Nc5ccc(F)c(Cl)c5)c4c3)cn2)CC1
inactive: RPMI-8226 leukemia 14.9% | OVCAR-8 ovarian 59.8% | OVCAR-5 ovarian 60.8% | OVCAR-4 ovarian 52.2% | SK-OV-3 ovarian 25.8% | OVCAR-3 ovarian 58.6% | HS 578T breast 52.2% | NCI/ADR-RES ovarian 67.8% | T-47D breast 60.8% | BT-549 breast 60.3% | MDA-MB-435 melanoma 81.6% | SW-620 colon 53.4% | MCF7 breast 66.9% | HCT-116 colon 32.8% | HCC-2998 colon 68.9% | KM12 colon 80.7%
active: IGROV1 ovarian 8.52%

COc1c(B(O)O)cc(C)cc1-c1nc2ccc3[nH]ncc3c2c2c1CCCC2
inactive: RPMI-8226 leukemia 35.6% | OVCAR-8 ovarian 53.3% | OVCAR-5 ovarian 89.3% | OVCAR-4 ovarian 102% | SK-OV-3 ovarian 63.5% | IGROV1 ovarian 60.8% | OVCAR-3 ovarian 102% | HS 578T breast 18.2% | NCI/ADR-RES ovarian 55.7% | T-47D breast 78.5% | BT-549 breast 24.2% | MDA-MB-435 melanoma 22.5% | MCF7 breast 54.6% | HCT-116 colon 21.3% | HCC-2998 colon 62.9% | KM12 colon 30.6%
active: SW-620 colon 8.73%

CCCCC1CCCC12NC(=O)NC2=O (stereo unspecified)
inactive: RPMI-8226 leukemia 101% | OVCAR-8 ovarian 113% | OVCAR-5 ovarian 88.2% | OVCAR-4 ovarian 106% | SK-OV-3 ovarian 110% | IGROV1 ovarian 88.8% | OVCAR-3 ovarian 92.8% | HS 578T breast 112% | NCI/ADR-RES ovarian 92.9% | T-47D breast 91.7% | BT-549 breast 95.1% | MDA-MB-435 melanoma 109% | SW-620 colon 102% | MCF7 breast 105% | HCT-116 colon 99.4% | HCC-2998 colon 96.9% | KM12 colon 106%

CCN1C(=O)N(CC)C2Nn3c(s/c(=C4\C(=O)N(CC(C)C)c5ccccc54)c3=O)=NC21 (stereo unspecified)
active: MDA-MB-435 melanoma -45.9%
inactive: RPMI-8226 leukemia 50.6% | OVCAR-8 ovarian 44.7% | OVCAR-5 ovarian 52.5% | OVCAR-4 ovarian 56.5% | SK-OV-3 ovarian 56.2% | IGROV1 ovarian 47.9% | OVCAR-3 ovarian 21.5% | HS 578T breast 40.5% | NCI/ADR-RES ovarian 11.3% | T-47D breast 46% | BT-549 breast 52.7% | SW-620 colon 35.7% | MCF7 breast 26.1% | HCT-116 colon 14.4% | HCC-2998 colon 76.5% | KM12 colon 31.9%

COc1ccc(/C=N/Nc2cc(=O)[nH]c3ccc(C)cc23)cc1
inactive: RPMI-8226 leukemia 81.6% | OVCAR-8 ovarian 95.6% | OVCAR-5 ovarian 98% | OVCAR-4 ovarian 109% | SK-OV-3 ovarian 87.6% | IGROV1 ovarian 98.4% | OVCAR-3 ovarian 104% | HS 578T breast 88.3% | NCI/ADR-RES ovarian 94.9% | T-47D breast 70.7% | BT-549 breast 88.3% | MDA-MB-435 melanoma 102% | SW-620 colon 96.8% | MCF7 breast 78.1% | HCT-116 colon 83.1% | HCC-2998 colon 99.2% | KM12 colon 105%

CC[C@H](C)C(=O)O[C@H]1CCC=C2C=C[C@H](C)[C@H](CC[C@@H]3CC=CC(=O)O3)[C@H]21
inactive: OVCAR-8 ovarian 82% | OVCAR-5 ovarian 112% | OVCAR-4 ovarian 103% | SK-OV-3 ovarian 99.6% | IGROV1 ovarian 83.9% | OVCAR-3 ovarian 73.2% | HS 578T breast 109% | NCI/ADR-RES ovarian 90.9% | T-47D breast 83.5% | BT-549 breast 87.5% | MDA-MB-435 melanoma 86% | SW-620 colon 85.9% | MCF7 breast 72.3% | HCT-116 colon 48.5% | HCC-2998 colon 101% | KM12 colon 72.5%
active: RPMI-8226 leukemia 0.207%

O=C(/C=C/c1sc(Cl)nc1Cl)c1ccc(F)cc1
inactive: OVCAR-8 ovarian 83.7% | OVCAR-5 ovarian 104% | OVCAR-4 ovarian 102% | SK-OV-3 ovarian 99.4% | IGROV1 ovarian 94.8% | HS 578T breast 86.8% | NCI/ADR-RES ovarian 98.5% | T-47D breast 83.7% | BT-549 breast 103% | MDA-MB-435 melanoma 101% | SW-620 colon 24.7% | MCF7 breast 14.4% | HCT-116 colon 39.4% | HCC-2998 colon 30.4% | KM12 colon 60.8%
active: RPMI-8226 leukemia 0.843% | OVCAR-3 ovarian 9.39%

O=c1[nH][n+](-c2ccc(Br)cc2)no1
inactive: RPMI-8226 leukemia 56.6% | OVCAR-8 ovarian 55.7% | OVCAR-5 ovarian 74.7% | OVCAR-4 ovarian 57.9% | SK-OV-3 ovarian 82.3% | IGROV1 ovarian 62.1% | OVCAR-3 ovarian 58.8% | HS 578T breast 97.7% | NCI/ADR-RES ovarian 73.9% | T-47D breast 28.1% | BT-549 breast 83.1% | MDA-MB-435 melanoma 22.6% | SW-620 colon 36.8% | MCF7 breast 32.8% | HCT-116 colon 79% | HCC-2998 colon 12.7% | KM12 colon 23.3%

N#Cc1c(-c2ccccc2)nc(SCC(=O)Nc2nc(-c3ccc(Cl)cc3)cs2)[nH]c1=O
inactive: RPMI-8226 leukemia 92.5% | OVCAR-8 ovarian 99.1% | OVCAR-5 ovarian 90.7% | OVCAR-4 ovarian 110% | SK-OV-3 ovarian 85.2% | IGROV1 ovarian 96.5% | OVCAR-3 ovarian 108% | HS 578T breast 88.6% | NCI/ADR-RES ovarian 103% | T-47D breast 81.8% | BT-549 breast 93.6% | MDA-MB-435 melanoma 99.6% | SW-620 colon 113% | MCF7 breast 91.7% | HCT-116 colon 81.8% | HCC-2998 colon 81.5% | KM12 colon 103%

Cc1nc2ccccc2n1CC1C(=O)NC(=O)NC1=O
inactive: RPMI-8226 leukemia 115% | OVCAR-8 ovarian 105% | OVCAR-5 ovarian 103% | OVCAR-4 ovarian 107% | SK-OV-3 ovarian 107% | IGROV1 ovarian 106% | OVCAR-3 ovarian 119% | HS 578T breast 110% | NCI/ADR-RES ovarian 99.3% | T-47D breast 107% | BT-549 breast 121% | MDA-MB-435 melanoma 101% | SW-620 colon 108% | MCF7 breast 100% | HCT-116 colon 104% | HCC-2998 colon 127% | KM12 colon 103%
